{"source": "PubChem BioAssay", "note": "Values without a mark were called inactive. Active and inactive are the calls of the source. Cut-off read from the data, not from the text of the source: active = inhibition above about 30%; inactive = the rest.", "data": [{"test": "growth suppression of yeast trafficking mutant, preliminary HTS, modulators of trafficking downstream of Golgi apparatus project, 1536-format plate, OD 615 nm (AID 637)", "details": "yeast transport mutant growth, absorbance 615 nm, 18 h; stronger effect = higher value", "values": [{"molecule": "Clc1ccccc1-c1nnc2sc(-c3ccccn3)nn12", "inhibition": "4.6%"}, {"molecule": "COc1ccc(Cl)c(N2CCN(CCCNC(=O)Nc3ccc(C)cc3)CC2)c1", "inhibition": "-2.91%"}, {"molecule": "COc1ccc(Cl)cc1N1CCN(CCNC(=O)Nc2ccccc2C)CC1", "inhibition": "4.91%"}, {"molecule": "C=CCn1c(Cc2csc(N)n2)nnc1SCC(=O)OCC", "inhibition": "-6.67%"}, {"molecule": "COc1cc2nc(N3CCN(C(=O)C4COc5ccccc5O4)CC3)nc(N)c2cc1OC", "note": "(stereo unspecified)", "inhibition": "6.83%"}, {"molecule": "CC(=O)Nc1ccc(S(=O)(=O)N2CCN(Cc3ccncc3)CC2)cc1", "inhibition": "1.59%"}, {"molecule": "C[C@]12CC[C@@H]3c4ccc(OC(=O)c5ccccc5)cc4CC[C@H]3[C@@H]1CC[C@@H]2O", "inhibition": "32% (active)"}, {"molecule": "CCN(c1ccccc1)S(=O)(=O)c1ccc(F)cc1C", "inhibition": "-5.71%"}, {"molecule": "CC(=O)Nc1cccc(NC(=O)CSc2nnnn2C)c1", "inhibition": "0.95%"}, {"molecule": "COc1ccccc1N1CCN(Cc2nc(N)nc(Nc3ccc(C)c(Cl)c3)n2)CC1", "inhibition": "-3.28%"}, {"molecule": "COc1cccc(-c2cc(C(=O)Nc3cc(C)n(Cc4ccc(Cl)cc4)n3)no2)c1", "inhibition": "-7%"}, {"molecule": "CC(=O)C(Sc1ncnc2c1nnn2-c1ccc(F)cc1)C(=O)N(C)C", "note": "(stereo unspecified)", "inhibition": "4.1%"}, {"molecule": "Cc1ccccc1NS(=O)(=O)c1ccc(NC(=O)c2ccco2)cc1", "inhibition": "-2.38%"}, {"molecule": "Cc1cc(-n2c(C)cc(C(=O)CSc3nnnn3-c3ccc(Cl)cc3)c2C)no1", "inhibition": "-5.56%"}, {"molecule": "c1ccc(OCCOc2ncnc3sccc23)cc1", "inhibition": "-1.75%"}, {"molecule": "O=S(=O)(c1ccc(Oc2ccc(-c3nnco3)cc2)nc1)N1CCC(Cc2ccccc2)CC1", "inhibition": "-10.3%"}, {"molecule": "COc1cccc(CN2C(=O)C3(C(C#N)=C(N)OC4=C3C(=O)CCC4)c3ccccc32)c1", "note": "(stereo unspecified)", "inhibition": "51.6% (active)"}, {"molecule": "COC(=O)Nc1nc2ccc(Sc3ccccc3)cc2[nH]1", "inhibition": "25.2%"}, {"molecule": "CC(C)c1ccc(-c2nc(N3CCOCC3)[nH]c(=O)c2C#N)cc1", "inhibition": "3.33%"}, {"molecule": "COc1ccc2oc(C)c(C(=O)Cn3ccnc3)c2c1", "inhibition": "24.8%"}, {"molecule": "O=C(CCN1CCOCC1)Nc1ccc2c(c1)CCC2", "inhibition": "-4.13%"}]}]}
